# Experimental data: PubChem BioAssay (NCI)
# Compounds without any hit were thinned out: in the full panel of roughly 79,000, 15% have a hit. A number with no mark means an inactive call. Active and inactive are the calls of the source. No stated cut-off is given here; in the data, active means growth inhibition above about 70%; inactive means the rest.
# Key:
# [1] = NCI Yeast Anticancer Drug Screen. Data for the rad50 strain (AID 155);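 further: 0% = growth of vehicle-only cultures of the same strain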; conditions: S. cerevisiae rad50 strain growth inhibition; at 50.0 µM; hits give high values
# Procedure, shortened: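 Cells are treated with compound, grown, and their growth is then scored against vehicle-only cultures of the same repair-deficient yeast strain.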
# [2] = NCI Yeast Anticancer Drug Screen. Data for the mec2-1 strain (AID 157); conditions: S. cerevisiae mec2-1 strain, at 50.0 µM, hits give high values
# Procedure, shortened: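 mec2-1 yeast strain, carrying an alteration in DNA damage repair or cell cycle control, was exposed to compounds; growth inhibition was measured relative to vehicle-treated controls.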
# [3] = NCI Yeast Anticancer Drug Screen. Data for the sgs1 mgt1 strain (AID 161);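 further: 0% = growth of cultures given vehicle only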; conditions: S. cerevisiae sgs1 mgt1 strain, at 50.0 µM, hits give high values
# Procedure, shortened: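 Compounds are added to genetically altered yeast, and growth is compared with cultures given vehicle alone to give percent inhibition.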
# [4] = NCI Yeast Anticancer Drug Screen. Data for the cln2 rad14 strain (AID 165);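 further: 0% = growth equal to vehicle treated cultures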; conditions: S. cerevisiae cln2 rad14 strain, at 50.0 µM, hits give high values
# Procedure, shortened: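 Yeast carrying cln2 and rad14 alterations (cell cycle control and DNA damage repair) were exposed to compounds. Growth inhibition was measured against vehicle-treated controls.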
# [5] = NCI Yeast Anticancer Drug Screen. Data for the bub3 strain (AID 167); conditions: S. cerevisiae bub3 mutant strain, at 50.0 µM, hits give high values
# Procedure, shortened: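 Part of a panel of yeast mutants defective in DNA damage repair or cell cycle regulation. Each strain is grown with compound, and inhibition is calculated relative to solvent-treated cultures.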
# [6] = NCI Yeast Anticancer Drug Screen. Data for the mlh1 rad18 strain (AID 175); conditions: S. cerevisiae mlh1 rad18 strain growth inhibition; at 50.0 µM; hits give high values
# Procedure, shortened: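 Growth inhibition of the yeast strain was measured after compound exposure and expressed relative to vehicle-treated controls. The strain carries defined defects in DNA damage repair.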
Compound,growth inhibition [1],growth inhibition [2],growth inhibition [3],growth inhibition [4],growth inhibition [5],growth inhibition [6]
CCOC(=O)C(=CNc1cccc(N)n1)C(=O)OCC,-3.35%,-17.9%,28%,-8.55%,20.4%,5.75%
CCOc1ncc(C(=O)c2ccc(C)cc2)c(OCC)n1,-8.55%,-20.4%,-6.2%,-58.9%,3.6%,-20.4%
NC(=O)N/N=C1\CCc2ccccc2C1,12.8%,-12.3%,-25.8%,22.4%,-42.3%,-2.8%
COC(=O)c1ccccc1N(C(=O)c1ccccc1)c1ccccc1C,-16.1%,-13.3%,-18.9%,10.4%,-11.3%,-55%
C=CC(C)(C)C1=CC(=O)C(OC)=CC1=O,1.75%,-6.15%,-3.7%,-54.9%,4.15%,-6.65%
CN(NC(=O)c1ccco1)C1=NCCCCN1,-11.8%,-10.6%,-15.3%,-16.6%,-10.2%,0.3%
CCN(CC)CCOC(=O)c1ccc(N=NC2Sc3nc4ccccc4n3C2=O)cc1 (centres undefined),27.9%,20.2%,15.9%,14.4%,6.8%,27.8%
NC(CSSCC(NC(=O)CNC(=O)OCc1ccccc1)C(=O)O)C(=O)O (centres undefined),-13.3%,-38%,-11.2%,-62.8%,-1.05%,2%
O=C(c1ccccc1C(=O)N1CCCO1)N1CCCO1,-0.45%,-8.3%,6.9%,-15.8%,6.15%,16.9%
COC(C(O)C(O)C(O)C(O)CO)n1cnc2cncnc21 (centres undefined),4.05%,5.45%,7.8%,2.9%,-4.2%,2.45%
CCOC(=O)NC(=O)c1cn(C2CCCCC2)c(=O)[nH]c1=O,-14.2%,-3.95%,-5.9%,21.9%,-0.7%,3.35%
CCOC(=O)/C=C/CC1CCNC1 (centres undefined),-22.8%,-2.6%,-13.4%,-52%,-1.5%,-6%
CC(=O)OC1C=C(C=O)C(O)(C=O)C2(C)CCCC(C)(C)C12 (centres undefined),-20.2%,-29.5%,-18.6%,7.95%,8.65%,-17.6%
CC1=CC(=O)OC1=O,4.9%,15%,2.15%,8.9%,5.9%,22%
CCOc1nc(SCC)nc2c1cnn2-c1ccccc1,-8.45%,-26.4%,-9.9%,-15.8%,-1.2%,-19.5%
C=C(C)C(CCC)(C(=O)OCC)C(=O)OCC,3.05%,-9.15%,12.6%,-4.3%,-13.2%,-14.1%
C#CC(C)(C)Nc1ccccc1,-10.8%,2.9%,-6.6%,-6.2%,-4.95%,4.9%
O=C1C(Cl)C(c2ccc(O)cc2)N1n1cnc2ccccc2c1=O (centres undefined),56.6%,37.9%,59.4%,31.9%,32.8%,36.6%
CSC1NC(c2ccccc2)=C(C#N)C(=O)N1C1OCC(OC(C)=O)C(OC(C)=O)C1OC(C)=O (centres undefined),-9.1%,-15.6%,-39.2%,4.75%,3.4%,-1.5%
CCOC(=O)CC1=Nc2ccccc2SC1,-28.4%,-31.2%,-14.8%,-12.8%,-22.6%,-28.6%

Compound,growth inhibition [1],growth inhibition [2],growth inhibition [3],growth inhibition [4],growth inhibition [5],growth inhibition [6]
CC(C)NC(=O)CC(NCc1ccccc1)C(=O)O (centres undefined),5.85%,6.8%,21.1%,9.5%,-6.8%,10.2%
COc1ccc(C(CC(=O)O)c2cc3c(cc2OC)OCO3)cc1 (centres undefined),-4%,-9.85%,3.8%,0.25%,1.1%,-1.75%
CCOC(=O)/C(C#N)=C/Nc1[nH]c(=O)c(C#N)c(-c2ccc(Cl)cc2)c1SC,10.9%,5.8%,-9.35%,-9.2%,2.1%,16.8%
COC(=O)C1OC(n2ccc(=O)[nH]c2=O)C(OC(C)=O)C(OC(C)=O)C1OC(C)=O (centres undefined),2.2%,-3.4%,-1.3%,-9.55%,1.45%,6.6%
COc1cc(CC2c3cc(OC)c(OC)cc3CC[N+]2(C)C)c(Oc2cc(CC3c4cc(OC)c(OC)cc4CC[N+]3(C)C)ccc2OC)cc1OC (centres undefined),8.35%,10.1%,-0.85%,-4.45%,-6.05%,28.6%
Brc1ccccc1-c1nnc(-c2cccc3ccccc23)o1,-20.9%,-59.9%,-15.3%,-10.8%,-26.6%,-23.2%
COC(=O)c1ccccc1C1CN=NC12Cc1c(C)cccc1C2=O (centres undefined),-2.25%,6%,-5%,-7.1%,13.8%,-13.7%
N.N.N.N.N.O=S(=O)([O-])S(=O)(=O)[O-].[Co+3],9.15%,16.4%,13%,23.2%,-2.05%,-9%
c1ccc(C2=Nc3ccccc3C(c3ccccc3)=Nc3ccccc32)cc1,1.05%,3.7%,-8.95%,-18.5%,-1.8%,2.05%
C1=[N+](c2ccccc2)CCN1c1ccccc1,-0.7%,-18.9%,-22.1%,-27.3%,-32.1%,-20.5%
CC(C)(C)OC(=O)NN(CC(=O)OCc1ccccc1)N=O,5.35%,-2.15%,2.9%,-42.5%,10.2%,-7.6%
NCCNC(=O)Cc1cccs1,1.5%,-8.5%,-12.4%,-21.6%,4.45%,-0.8%
O=C1NC(=O)[C@H]2C3C=CC([C@@H]12)[C@@H]1C(=O)NC(=O)[C@H]31,41.7%,21.8%,-22.1%,7.8%,-28.7%,-47.6%
N#CCc1c(-c2ccccc2)n(S(=O)(=O)c2ccccc2)c2ccccc12,4.45%,-2.55%,-20.6%,8.45%,-9.9%,-5.3%
CNC(=O)NNC(=O)NC,-45.1%,-24.6%,-24.6%,-27.6%,-15.7%,-6.05%
CC(C)C1CC[N-]CC1.CC(C)C1CC[N-]CC1.[Cl][Pt+2][Cl],82.6% (active),48%,86.3% (active),18.9%,36.6%,75.4% (active)
CCc1ccc(-c2c(-c3ccccc3)c(-c3ccccc3)c(-c3ccccc3)c(-c3ccccc3)c2-c2ccccc2)cc1,31.1%,6.3%,21.9%,26.1%,-6.3%,30.9%
COc1ccc(Nc2nc3c(N)cc(C(F)(F)F)cc3nc2-c2ccccc2)cc1,10.7%,2.65%,-1.7%,25.9%,6.1%,1.4%
O=P(O)(CP(=O)(c1ccccc1)c1ccccc1)c1ccccc1,15.3%,7.25%,15.9%,16.2%,5.9%,10.9%
